The record followed here is PubChem BioAssay (Tox21).

Records with an inconclusive call do not appear. Active and inactive are the calls of the source. Unless noted, calls come from the whole dose curve.
% is set by controls: 0 for no effect and ±100 for the full control effect.

The nature of the first test: qHTS assay to identify small molecule antagonists of the sonic hedgehog signaling (Shh) pathway (AID 1259369). Note: nearly all actives have a fitted effect of over 45% in size. The conditions noted are these: NIH/3T3 Gli1-Luc reporter, Shh antagonist, luminescence 24 h; series mostly up to 92.4 µM; activity change, negative = inhibition: at the top concentration. Summed up: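 NIH/3T3 stable Gli1-Luc clone, 2,000 cells/well, 4hr settle; cpd + conditioned medium 24hr; Luc reagent 30min RT; luminescence.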
`N#CC(Br)(Br)C(N)=O`: the “activity change, negative = inhibition” value is -24.1% (inactive).

Regarding `C=CCC1(C(C)CC)C(=O)NC(=O)NC1=O` (stereo unspecified), the “activity change, negative = inhibition” value is 18.1% [at 42.5 µM] (inactive).

For the compound `CCCC(C)C1(CC)C(=O)N=C(S)NC1=O` (stereo unspecified), the “activity change, negative = inhibition” value was -0.867% [at 42.5 µM] (inactive).

For `CCOC(=O)NC(C)(C)Cc1ccc(Cl)cc1`, the “activity change, negative = inhibition” value is -7.26% [at 42.5 µM] (inactive).

As for `C[C@@H](N)[C@@H](O)c1ccccc1`, the “activity change, negative = inhibition” value was 24.2% [at 42.5 µM] (inactive).

`O=[N+]([O-])c1cccc(CCl)c1`: the “activity change, negative = inhibition” value is -4.73% (inactive).

As for `CNC(=O)O/N=C(/CSC)C(C)(C)C`, the “activity change, negative = inhibition” value is 0% (inactive).

For `CC(C)(N)Cc1ccc(Cl)cc1`, the “activity change, negative = inhibition” value was 16.9% [at 42.5 µM] (inactive).

In the case of `CCOP(=O)(CN(CCO)CCO)OCC`, the “activity change, negative = inhibition” value is 34.5% (inactive).

`CCCCS(=O)(=O)Cl`: the “activity change, negative = inhibition” value is -4.17% (inactive).

For the compound `CC(C)C(C)(N)C#N` (stereo unspecified), the “activity change, negative = inhibition” value was 27.8% (inactive).

As to `NNCc1ccccc1`, the “activity change, negative = inhibition” value is 5.74% (inactive).

For the compound `CCOC(=O)CC(SP(=S)(OC)OC)C(=O)OCC` (stereo unspecified), the “activity change, negative = inhibition” value is 1.47% [at 42.5 µM] (inactive).

As for `Brc1c(Br)c(Br)c(Br)c(Br)c1Br`, the activity change, negative = inhibition is -28% [at 8.39 µM] (inactive).

On to `ClCC1CO1` (stereo unspecified), for which the “activity change, negative = inhibition” value is 3.34% (inactive).

For the compound `COC(=O)[C@@H](N)CCCN/C(N)=N/[N+](=O)[O-]`, the “activity change, negative = inhibition” value was 11.7% [at 42.5 µM] (inactive).

For `CC(Cl)(Cl)Cl`, the “activity change, negative = inhibition” value was 17.5% (inactive).

As for `N#CN=C1SCCN1Cc1ccc(Cl)nc1`, the “activity change, negative = inhibition” value was 2.51% (inactive).

Regarding `CCN[C@H](C)Cc1cccc(C(F)(F)F)c1`, the “activity change, negative = inhibition” value is 0.0343% (inactive).

Regarding `CCN[C@@H](C)Cc1cccc(C(F)(F)F)c1`, the “activity change, negative = inhibition” value was 57.5% [at 42.5 µM] (inactive).

As to `CCCN1CCC[C@@H]2Cc3nc(N)ncc3C[C@H]21`, the “activity change, negative = inhibition” value was 19% [at 42.5 µM] (inactive).

Take `CCOC(=O)C(SP(=S)(OC)OC)c1ccccc1` (stereo unspecified): the “activity change, negative = inhibition” value was 9.43% (inactive).

On to `CCCCOC(C)=O`, for which the “activity change, negative = inhibition” value was 12.3% (inactive).

Take `Cc1cccc2sc3nncn3c12`: the “activity change, negative = inhibition” value was -23.5% (inactive).

In the case of `NCC1(CC(=O)O)CCCCC1`, the “activity change, negative = inhibition” value was 20.2% [at 42.5 µM] (inactive).

Take `CCN1CCCC1CNC(=O)C(O)(c1ccccc1)c1ccccc1` (stereo unspecified): the “activity change, negative = inhibition” value was 3.44% [at 42.5 µM] (inactive).

In the case of `COc1cc(CC(C)N)cc(OC)c1OC` (stereo unspecified), the “activity change, negative = inhibition” value is -14.5% (inactive).

`CN1COCN(Cc2cnc(Cl)s2)/C1=N\[N+](=O)[O-]`: the “activity change, negative = inhibition” value was -0.605% (inactive).

Take `CS(=O)(=O)c1ccc(C(=O)C2C(=O)CCCC2=O)c(Cl)c1COCC(F)(F)F`: the “activity change, negative = inhibition” value was -6.73% (inactive).

As for `O=C(Cl)c1ccccc1`, the “activity change, negative = inhibition” value was 3.87% (inactive).

In the case of `C#CCOC(=O)/C=C(C)/C=C/CC(C)CCCC(C)C` (stereo unspecified), the “activity change, negative = inhibition” value is -1.39% (inactive).

With `O=C(O)C(Br)(Br)Br`, the “activity change, negative = inhibition” value is 4.05% (inactive).

For the compound `Cc1ccc(-c2nc3ccc(C)cn3c2CC(=O)N(C)C)cc1`, the “activity change, negative = inhibition” value was 27.1% [at 42.5 µM] (inactive).

In the case of `CNC(=O)Oc1ccccc1C(C)C`, the “activity change, negative = inhibition” value was 2.69% (inactive).

On to `CCCCCCC(=O)CCCCCC/C=C/C[C@@H](O)[C@H](O)[C@@](N)(CO)C(=O)O`, for which the activity change, negative = inhibition was 34.1% [at 19 µM] (inactive).

The nature of a further test: qHTS assay to identify small molecule agonists of the androgen receptor (AR) signaling pathway in the presence of an antagonist - cell viability counter screen (AID 1259379; active = well fitted cell-killing curve with a large enough effect in the repeat runs;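 note: MDA-kb2 human breast cancer cells carrying an MMTV luciferase reporter; nearly all actives have a fitted effect of over 25% in size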). Particulars: MDA-kb2 viability, CellTiter-Fluor, 16 h; series mostly up to 92.4 µM; activity change, negative = cytotoxicity: at the top concentration. The gist of the method: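 MDA-kb2 viability measured by CellTiter-Fluor fluorescence in the same wells as the luciferase signal; nilutamide 3.0uM final; 15-point compound titration; 16 hr at 37C.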
On to `N#CC(Br)(Br)C(N)=O`, for which the “activity change, negative = cytotoxicity” value was -4.54% (inactive).

In the case of `C=CCC1(C(C)CC)C(=O)NC(=O)NC1=O` (stereo unspecified), the “activity change, negative = cytotoxicity” value was 2.13% [at 42.5 µM] (inactive).

Take `CCCC(C)C1(CC)C(=O)N=C(S)NC1=O` (stereo unspecified): the “activity change, negative = cytotoxicity” value was -0.201% [at 42.5 µM] (inactive).

Regarding `C[C@@H](N)[C@@H](O)c1ccccc1`, the “activity change, negative = cytotoxicity” value is 1.33% [at 42.5 µM] (inactive).

With `O=[N+]([O-])c1cccc(CCl)c1`, the “activity change, negative = cytotoxicity” value is -2.51% (inactive).

Turning to `CC(C)(N)Cc1ccc(Cl)cc1`, the “activity change, negative = cytotoxicity” value is -7.31% [at 42.5 µM] (inactive).

Take `CCOP(=O)(CN(CCO)CCO)OCC`: the “activity change, negative = cytotoxicity” value was 1.63% (inactive).

Turning to `CCCCS(=O)(=O)Cl`, the “activity change, negative = cytotoxicity” value is 7.94% (inactive).

Turning to `CC(C)C(C)(N)C#N` (stereo unspecified), the “activity change, negative = cytotoxicity” value is 0.892% (inactive).

As to `NNCc1ccccc1`, the “activity change, negative = cytotoxicity” value is 1.83% (inactive).

On to `Brc1c(Br)c(Br)c(Br)c(Br)c1Br`, for which the activity change, negative = cytotoxicity is 0.311% [at 8.39 µM] (inactive).

Consider `ClCC1CO1` (stereo unspecified), for which the “activity change, negative = cytotoxicity” value is 1.91% (inactive).

`COC(=O)[C@@H](N)CCCN/C(N)=N/[N+](=O)[O-]`: the “activity change, negative = cytotoxicity” value is 4.07% [at 42.5 µM] (inactive).

In the case of `CC(Cl)(Cl)Cl`, the “activity change, negative = cytotoxicity” value is 3.1% (inactive).

`N#CN=C1SCCN1Cc1ccc(Cl)nc1`: the “activity change, negative = cytotoxicity” value was 2.1% (inactive).

Take `CCN[C@H](C)Cc1cccc(C(F)(F)F)c1`: the “activity change, negative = cytotoxicity” value is -0.98% (inactive).

Take `CCN[C@@H](C)Cc1cccc(C(F)(F)F)c1`: the “activity change, negative = cytotoxicity” value is 0.467% [at 42.5 µM] (inactive).

In the case of `CCCN1CCC[C@@H]2Cc3nc(N)ncc3C[C@H]21`, the “activity change, negative = cytotoxicity” value was 1.1% [at 42.5 µM] (inactive).

`CCOC(=O)C(SP(=S)(OC)OC)c1ccccc1` (stereo unspecified): the “activity change, negative = cytotoxicity” value was -2.04% (inactive).

Regarding `CCCCOC(C)=O`, the “activity change, negative = cytotoxicity” value is -0.237% (inactive).

On to `Cc1cccc2sc3nncn3c12`, for which the “activity change, negative = cytotoxicity” value is -0.939% (inactive).

`NCC1(CC(=O)O)CCCCC1`: the “activity change, negative = cytotoxicity” value is 1.89% [at 42.5 µM] (inactive).

Regarding `CCN1CCCC1CNC(=O)C(O)(c1ccccc1)c1ccccc1` (stereo unspecified), the “activity change, negative = cytotoxicity” value is 0.196% [at 42.5 µM] (inactive).

`COc1cc(CC(C)N)cc(OC)c1OC` (stereo unspecified): the “activity change, negative = cytotoxicity” value was -3.09% (inactive).

Take `CN1COCN(Cc2cnc(Cl)s2)/C1=N\[N+](=O)[O-]`: the “activity change, negative = cytotoxicity” value is -1.93% (inactive).

For `CS(=O)(=O)c1ccc(C(=O)C2C(=O)CCCC2=O)c(Cl)c1COCC(F)(F)F`, the “activity change, negative = cytotoxicity” value was 5.36% (inactive).

`O=C(Cl)c1ccccc1`: the “activity change, negative = cytotoxicity” value was 3.03% (inactive).

As to `C#CCOC(=O)/C=C(C)/C=C/CC(C)CCCC(C)C` (stereo unspecified), the “activity change, negative = cytotoxicity” value was 1.21% (inactive).

As to `O=C(O)C(Br)(Br)Br`, the “activity change, negative = cytotoxicity” value was 0.569% (inactive).

On to `Cc1ccc(-c2nc3ccc(C)cn3c2CC(=O)N(C)C)cc1`, for which the “activity change, negative = cytotoxicity” value is -4.6% [at 42.5 µM] (inactive).

As to `CCCCCCC(=O)CCCCCC/C=C/C[C@@H](O)[C@H](O)[C@@](N)(CO)C(=O)O`, the activity change, negative = cytotoxicity is 2.63% [at 19 µM] (inactive).
